# Assay outcomes as filed in PubChem BioAssay.
# Shown are actives, neighbours in structure and some others; about 8.5% of the full set was active somewhere.
# NPSR antagonist – blocks cAMP signaling of the human neuropeptide S receptor; Q6W5P4; CHO-NPSR cells, cAMP TR-FRET, antagonist mode; Potency, µM (doses to about 38.3 µM), inactives show at the top dose activity change, negative = inhibition, most hits filed as inhibitors; actives 1% (n = 220,000); AID 1461; active means well fitted curve in the direction sought with a large enough effect; inconclusive means small, poorly fitted or top-dose-only effect, or another doubt; inactive means no such curve, though single readings can be large; an effect the other way counts as inactive or inconclusive; further: potency means the concentration at half of the fitted maximal effect; nearly all actives have a fitted effect of over 50% in size
# FBPA coupling cs – counter-screen for Giardia aldolase inhibitors: coupling enzyme system; coupling enzyme system counterscreen, AmpLite Red fluorescence; activity change, negative = inhibition, % at 58.2 µM, hits read low; actives 0.67% (n = 290,000); AID 2472; in the data active means activity change below about -30%
#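 Counterscreen of the coupled detection system alone, without aldolase: glyceraldehyde-3-phosphate coupling enzymes plus AmpLite Red readout. Compounds at 57.5 uM final, 10 min RT preincubation, 20 min RT reaction, fluorescence 525/598 nm.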
# GoLoco inh red – blocks human Gai1 binding to RGS12 GoLoco peptide, red readout; actives 0.44% (n = 230,000); Potency, µM (series often up to 61.6 µM), without a hit: at the top dose activity, negative = inhibition, most hits filed as inhibitors; Gai1:RGS12 GoLoco peptide FP, rhodamine, 10 min; AID 880; active means well fitted inhibition curve with a large enough effect, not every such curve was filed as active; inactive means no such curve, though single readings can be large or run the other way; further: potency means the concentration at half of the fitted maximal effect; nearly all actives have a fitted effect of over 30% in size
# ALDH1A1 inh – ALDH1A1 (human) enzyme inhibition; Potency, µM (titrated, usually from 75.3 µM), without a hit: top-dose activity, negative = inhibition, actives largely listed as inhibitors; AID 1030; actives 7.3% (n = 220,000); Purified ALDH1A1, NADH fluorescence, propionaldehyde substrate; P00352;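 further: potency means the concentration at half of the fitted maximal effect; plate controls were no enzyme wells and a reference inhibitor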
# Target sequence (P00352 whole entry, looked up): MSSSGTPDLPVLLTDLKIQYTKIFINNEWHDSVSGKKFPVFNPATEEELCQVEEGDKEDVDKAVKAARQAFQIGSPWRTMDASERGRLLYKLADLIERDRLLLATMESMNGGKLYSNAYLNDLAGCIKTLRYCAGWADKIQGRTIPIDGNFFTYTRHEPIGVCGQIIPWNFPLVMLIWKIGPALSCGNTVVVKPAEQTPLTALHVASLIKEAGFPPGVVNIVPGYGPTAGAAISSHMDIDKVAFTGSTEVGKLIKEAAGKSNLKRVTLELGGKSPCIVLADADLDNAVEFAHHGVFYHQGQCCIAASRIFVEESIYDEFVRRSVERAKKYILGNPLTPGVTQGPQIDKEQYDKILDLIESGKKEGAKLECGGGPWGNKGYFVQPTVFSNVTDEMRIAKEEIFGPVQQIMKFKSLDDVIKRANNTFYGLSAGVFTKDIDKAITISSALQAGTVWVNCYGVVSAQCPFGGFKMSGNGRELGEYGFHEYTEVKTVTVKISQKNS
# JMJD2E inh – blocks human JMJD2E demethylase activity; JMJD2E catalytic domain, FDH-coupled NADH fluorescence (FDH is formaldehyde dehydrogenase); Potency, µM (doses to about 57.1 µM), without a hit: at the highest dose activity change, negative = inhibition, hits mostly inhibitors; actives 1.6% (n = 230,000); B2RXH2;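 further: potency means the concentration at half of the fitted maximal effect; 0% = wells with enzyme and -100% = buffer wells without enzyme; nearly all actives have a fitted effect of over 50% in size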
# Sfp PPTase inh – blocks B. subtilis Sfp PPTase activity; Biochemical Sfp PPTase activity, qHTS; Potency, µM, for the others: largest response in the series, negative = inhibition, actives largely listed as inhibitors; actives 3.5% (n = 310,000); AID 1490; active means well fitted curve in the direction sought with a large enough effect; inconclusive means small, poorly fitted or top-dose-only effect, or another doubt; inactive means no such curve, though single readings can be large; an effect the other way counts as inactive or inconclusive;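 further: the enzyme is Sfp with the accession as filed and its product quenches rhodamine fluorescence; potency means the concentration at half of the fitted maximal effect; 0% = enzyme reaction without inhibitor and -100% = no enzyme wells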
#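 With Hepes-Na pH 7.6 buffer containing 10 mM MgCl2, Sfp (15 nM) modified BHQ-2-YbbR (12.5 uM) using rhodamine-CoA (5 uM). Two reads 30 minutes apart at 525/598 nm yielded each well's rate.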
# An asterisk follows results filed as active; ? = inconclusive; . = no result given; [ ] = dose if it differs, or a comment. Unless noted, the call rests on the fitted dose curve; in most records, active means well fitted inhibition curve with a large enough effect (not every such curve was filed as active); inconclusive means small, poorly fitted or top-dose-only effect, or another doubt; inactive means no such curve, though single readings can be large or run the other way. Unless noted, on the % scale 0 is the no-effect control and ±100 the full control effect.
SMILES,NPSR antagonist,FBPA coupling cs,GoLoco inh red,ALDH1A1 inh,JMJD2E inh,Sfp PPTase inh
O=C(COC(=O)c1cc[n+]([O-])cc1)Nc1cccc(Cl)c1Cl,20%,-5,10%,-7%,-4%,11%
O=C1C2C3C=CC(C3=C(c3ccccc3)c3ccccc3)C2C(=O)N1Cc1ccccc1 (configuration not stated),-12%[46.1 µM],0,14µM*,1.1µM*,3%,50µM*
Cc1ccccc1-n1c(-c2csc3ccccc23)n[nH]c1=S,-15%,0,7%,22µM*,-1%,14%
CC(=O)NCC(=O)NNC1CC(=O)N(c2cccc(Cl)c2)C1=O (configuration not stated),6%,2,-6%,.,9%,14%
COC(=O)CCCC(=O)N1CCCC(C(=O)c2ccc(OC)cc2C)C1 (configuration not stated),-2%,2,7%,2.5µM*,3%,6%
COCCn1nnnc1C(c1ccc(O)c(OC)c1)N1CCc2ccccc2C1 (configuration not stated),-2%[46.1 µM],-3,-40%,-13%,-29%,14µM*
CCn1c2ccc(F)cc2c2nnc(NN)nc21,4%,4,32%,7.1µM*,2%,?
O=C(N/C(=C\c1cccc(Br)c1)C(=O)N1CCOCC1)c1ccco1,.,-1,.,.,.,10%
CC1(C)Cc2c(sc3nnn(Cc4ccccc4)c(=O)c23)CO1,18%,0,-5%,?,9%,-21%
CCOC(=O)C1CCN(C(=O)CS(=O)Cc2nc(-c3ccc(C)cc3)oc2C)CC1 (configuration not stated),-4%[46.1 µM],1,-1%,25µM*,-5%,?
O=C(c1cccc(F)c1)N1CCCc2ccccc21,.,-3,.,.,.,8%
CCN1/C(=C/C(C)=C/c2sc3ccccc3[n+]2CC)Sc2ccccc21,?,1,-134%,?,-13%,32µM*
COC(=O)C(NS(=O)(=O)c1ccc(C)cc1)c1ccccc1 (configuration not stated),0%,0,3%,-16%,-4%,5%
O=C(NC(NC(=S)Nc1ccccc1C(=O)O)C(Cl)(Cl)Cl)c1ccccc1 (configuration not stated),-9%,1,2%,?,?,35µM*
CCOc1ccccc1N1CC(C(=O)N2CCOCC2)CC1=O (configuration not stated),.,1,.,.,.,-1%
C=C1CC2C(=O)N(Cc3cc(OC)ccc3OC)C(C(=O)OCC)(C(=O)OCC)C1N2C(=O)OC(C)(C)C (configuration not stated),.,1,.,.,.,7%
CCOc1ccc(NC(=S)N2CCN(CCN3C(=O)c4cccc5cccc(c45)C3=O)CC2)cc1,-8%,-1,11%,?,-10%,-22%
CCOC(=O)c1ccc[n+](CC(=O)c2ccc(NC(=O)c3ccccc3)cc2)c1,.,2,.,.,.,22%
C=CCSC1=C(C#N)C(c2ccc(C(C)C)cc2)CC(=O)N1 (configuration not stated),-7%[46.1 µM],-1,-1%,28µM*,1%,45µM*
COc1cccc(O)c1CN1CCC(C(=O)Nc2ccc(-c3cccc(C)c3)cc2)CC1,.,-1,.,.,.,79µM*
O=C(CNC(=O)c1ccccc1)N/N=C/c1cc(Br)ccc1O,-23%,5,11%,8%,28µM*,7%
CCn1c(O)c(/C=N/N=C2CCCC2)c2ccc(C3=NNC(=O)CC3)cc21,0%[46.1 µM],1,26%,?,-5%,16%
O=C(N1CCCCCC1)N1CCN(S(=O)(=O)c2ccccc2)CC1,-17%[46.1 µM],4,12%,6.3µM*,3%,17%
CCn1c(Cc2cccn2C)nnc1SCC(=O)c1ccc(C)cc1,-23%[46.1 µM],0,12%,10µM*,?,-7%
O=C(Nc1ccc(S(=O)(=O)Nc2nccs2)cc1)C1CC(=O)N(c2ccccc2)C1 (configuration not stated),-17%,1,8%,?,7%,22%
